Source: PubChem BioAssay (National Center for Advancing Translational Sciences (NCATS))
Shown are actives, neighbours in structure and some others; about 5.8% of the full set was active somewhere.
RORg inh = inhibitors of mouse ROR gamma transcriptional activity | Drosophila S2 Gal4-RORgamma UAS-luciferase reporter, 20 h | actives 5.4% (n = 310,000) | P51450 | Potency, µM (doses to about 53.6 µM), for inactives: at the top dose activity change, negative = inhibition, hits mostly inhibitors | AID 2551; note: potency is the fitted concentration of half-maximal effect; % is set by controls: 0 for no effect and ±100 for the full control effect; nearly all actives have a fitted effect of over 60% in size
Target sequence (P51450 whole entry, looked up, the tested form may be a part): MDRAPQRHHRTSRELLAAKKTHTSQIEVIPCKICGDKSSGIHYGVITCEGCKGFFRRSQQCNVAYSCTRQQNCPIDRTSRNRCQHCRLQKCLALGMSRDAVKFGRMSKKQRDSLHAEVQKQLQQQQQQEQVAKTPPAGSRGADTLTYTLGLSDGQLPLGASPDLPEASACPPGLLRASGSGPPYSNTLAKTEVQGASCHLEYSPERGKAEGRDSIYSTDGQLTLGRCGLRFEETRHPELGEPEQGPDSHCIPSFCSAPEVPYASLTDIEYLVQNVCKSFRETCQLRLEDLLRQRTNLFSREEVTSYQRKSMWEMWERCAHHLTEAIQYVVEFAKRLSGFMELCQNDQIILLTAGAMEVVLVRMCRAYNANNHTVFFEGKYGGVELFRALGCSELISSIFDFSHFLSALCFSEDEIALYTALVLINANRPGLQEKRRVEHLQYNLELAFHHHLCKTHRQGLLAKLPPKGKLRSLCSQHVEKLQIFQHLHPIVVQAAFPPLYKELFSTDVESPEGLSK
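A Gal4/UAS one-hybrid system in insect cells: metallothionein-promoter Gal4–ROR gamma fusion plus Photinus luciferase reporter. Copper sulfate 700 uM final, 20 hr ambient incubation, luminescent detection after 10 min with reagent.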
TRPV1 potentiator = human TRPV1 potentiation; actives 0.02% (n = 320,000); potentiation, % at 8.33 µM; TRPV1-expressing cells, Fluo-8 calcium influx, capsaicin EC20 potentiation; Q8NER1; in the data active = potentiation above about 80%; inconclusive = between about 30% and that limit; note: 0% is about no effect
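TRPV1-expressing cells were cultured overnight at 35.5C and loaded with Fluo-8 calcium dye for 40 to 90 min at room temperature. After a 10 s baseline, compound was added and calcium influx was read kinetically for 3 min (ex 480/em 520 nm).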
uPA surface inh = blocks generation of uPA at the cell surface. cell surface uPA generation assay, qHTS. Potency, µM (top dose mostly 38.3 µM), for the others: at the highest dose activity change, negative = inhibition, actives largely listed as inhibitors. actives 0.31% (n = 330,000). AID 540303; active = well fitted inhibition curve with a large enough effect; inconclusive = small, poorly fitted or top-dose-only effect; inactive = no such curve, though single readings can be large or run the other way; tested in mouse RAW 264.7 cells; note: potency is the fitted concentration of half-maximal effect; % is set by controls: 0 for no effect and ±100 for the full control effect; nearly all actives have a fitted effect of over 55% in size
VP16 counter = counter-screen for ROR gamma inhibitors: Gal4-VP16 reporter; actives 3.5% (n = 310,000); Potency, µM (titrated, usually from 53.6 µM), inactives show at the highest dose activity, negative = inhibition, usual class: inhibitors; AID 2546; Drosophila S2 Gal4-VP16 UAS-luciferase, luminescence, 20 h;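 note: Gal4-VP16 expression switched on by copper sulfate through the metallothionein promoter; potency is the fitted concentration of half-maximal effect; % is set by controls: 0 for no effect and ±100 for the full control effect; nearly all actives have a fitted effect of over 50% in size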
TRPV1 ag = activates the human vanilloid receptor TRPV1; Q8NER1; TRPV1-expressing cells, Fluo-8 calcium influx, agonist mode; activation, % at 8.33 µM; actives 0.19% (n = 320,000); in the data active = activation above about 80%; inconclusive = between about 30% and that limit; note: 0% is about no effect
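TRPV1-expressing cells were cultured overnight at 35.5C and loaded with Fluo-8 calcium dye for 40 to 90 min at room temperature. After a 10 s baseline, compound was added and calcium influx was read kinetically for 3 min (ex 480/em 520 nm).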
An asterisk follows results filed as active; ? = inconclusive; · = no result shown; [ ] = dose if it differs, or a comment. Unless noted, calls come from the whole dose curve; as a rule, active = well fitted curve in the direction sought with a large enough effect; inconclusive = small, poorly fitted or top-dose-only effect, or another doubt; inactive = no such curve, though single readings can be large; an effect the other way counts as inactive or inconclusive.

SMILES	RORg inh	TRPV1 potentiator	uPA surface inh	VP16 counter	TRPV1 ag
OCC1OC(n2cnc3c(Cl)nc(Cl)nc32)C(O)C1O (stereo unspecified)	12.6µM*	·	·	-4.4%	·
Fc1cccc2sc(Nc3nc4cc5c(cc4s3)OCO5)nc12	6.31µM*	12.1	4.9%	7.08µM*	0.1
Fc1ccc(NC(=S)NN=Cc2ccccc2Cl)cc1	·	·	-5.4%	·	·
O=C(N/N=C/c1cccn1-c1ccccc1)c1ccncc1	3.55µM*	10.8	-5.6%	20µM*	2.6
O=C(NCc1cccs1)C1CC(=O)N(Cc2ccccc2)C1 (stereo unspecified)	·	·	-1.9%	·	·
O=[N+]([O-])c1ccc(NC(=S)N2CCCC2)cc1	-26.7%	3.0	2.3%	18.5%	-0.1
CCN1CCN(CCn2c(=S)[nH]c3ccccc3c2=O)CC1	-14.2%	-2.7	-2.0%	-1.5%	0.0
CC(C)C[C@@H](CC(=O)N[C@H](CC(=O)N[C@@H]1CCCC[C@H]1C(=O)N[C@H](CC(=O)N[C@@H](CCC(=O)O)CC(=O)O)CC(C)C)C(C)C)NC(=O)[C@@H]1CNCC[C@H]1N	-13.2%	·	·	-12.8%	·
O=C(Nc1nc2ccccc2[nH]1)c1ccccc1[N+](=O)[O-]	8.91µM*	-0.6	-6.8%	22.4µM*	6.9
COc1ccc2[nH]cc(CCNc3ncncc3-c3ccoc3)c2c1	-6.2%	·	·	11.2µM*	·
O=S(=O)(c1ccc(Br)s1)N1CCC(Cc2ccccc2)CC1	12.6µM*	8.1	·	-11.4%	-0.4
O=c1c2c3c(sc2[nH]c(=S)n1Cc1ccco1)CCC3	?	-5.4	-3.2%	?	3.7
OC[C@H]1O[C@@H](n2cnc3cncnc32)[C@H](O)[C@@H]1O	7.08µM*	·	·	3.16µM*	·
O=C(Nc1nc2ccccc2n1CCN1CCOCC1)c1ccc(Cn2cc([N+](=O)[O-])cn2)o1	11.2µM*	-5.7	-3.8%	?	1.6
Cc1ccc(S(=O)(=O)N2CCC(C(=O)OCC(=O)NC3(C#N)CCCCC3)CC2)cc1C	·	11.2	-11.3%	·	3.6
COC(=O)C(C(=O)OC)C(Cc1cc(F)cc(F)c1F)NC=O (stereo unspecified)	-7.8%	·	·	-1.2%	·
O=C1Cc2c([nH]c3ccc(Br)cc23)-c2ccccc2N1	-5.3%	·	-6.9%	25.1µM*	·
CCOc1ccc(Nc2nc(N)nc(CN3CCN(c4ccccc4F)CC3)n2)cc1	11.2µM*	6.0	-6.0%	-5.5%	-5.5
CSc1nsc(SCC(=O)Nc2ccccc2)n1	25.2%	-27.8	-1.0%	-16.9%	?
CCCCNc1c2c(nc3c(-c4ccccc4)c(C)nn13)CCC2	-4.3%	18.2	·	1.0%	-16.6
CCc1cccc(NC(=O)CSc2ncccc2C(=O)Oc2ccccc2Cl)c1	·	?	·	·	-5.3
Clc1cc2c(cc1/C=N/Nc1nc(N3CCOCC3)nc(N3CCOCC3)n1)OCO2	24.3%	-5.0	0.2%	-0.5%	0.6
Fc1ccc(CNC(=S)NCc2cccc(Cl)c2)cc1	44.6%	-9.8	4.5%	?	?
Cc1nc2ccccc2n1CC(O)COc1ccc(Br)cc1 (stereo unspecified)	?	6.8	-3.5%	14.1µM*	12.1
OC[C@H]1O[C@@H](O[C@@H]2OC=C[C@H]3[C@H](O)[C@@H]4O[C@]4(CO)[C@@H]23)[C@H](O)[C@@H](O)[C@@H]1O	-23.0%	·	·	-10.3%	·
CC(O)C#C[Si](C)(C)c1ccccc1 (stereo unspecified)	-1.0%	·	·	-0.7%	·
COc1ccc(-c2nc3c4ccccc4ccn3c2CN2CCCCC2)cc1OC	?	-8.8	?	4.8%	14.5
